From PubChem BioAssay (Tox21)
Inconclusive results are not listed. Active and inactive are the calls of the source. Unless noted, the call rests on the fitted dose curve; in most records, active means well fitted curve in the direction sought with a large enough effect in the repeat runs; inconclusive means weak or mixed curves; inactive means no such curve, though single readings can be large; an effect the other way counts as inactive or inconclusive.

Experiments:
[1] = qHTS assay to identify small molecule antagonists of the TGF-beta/Smad signaling pathway - cell viability counter screen (AID 1346824); further: on the % scale 0 is the no-effect control and ±100 the full control effect; nearly all actives have a fitted effect of over 50% in size
Procedure, shortened: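 SBE-bla HEK 293T cells were plated overnight at 37 C, then given compounds in DMSO plus TGF-beta1 (added as 0.25 ng/mL solution) for 5 hr. After the bla read, CellTiter-Glo was added to the same wells and luminescence read after 30 min at room temperature.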

[2] = qHTS assay to identify small molecule agonists of the TGF-beta/Smad signaling pathway - cell viability counter screen (AID 1346829); further: top concentration of the series differs between compounds; on the % scale 0 is the no-effect control and ±100 the full control effect; nearly all actives have a fitted effect of over 45% in size
Procedure, shortened: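 After overnight seating at 37 C and 5% CO2, reporter cells got compounds for 5 hr and FRET substrate for 2 hr; cell viability then came from CellTiter-Glo luminescence.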

[3] = qHTS assay to identify small molecule agonists of the TGF-beta/Smad signaling pathway (AID 1346859; active means well fitted activation curve with a large enough effect in the signal ratio in the repeat runs, not every such curve was filed as active; the % refers to the signal ratio; further: series mostly up to about 77 µM; on the % scale 0 is the no-effect control and ±100 the full control effect)
Procedure, shortened: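 SBE-bla HEK293T cells plated overnight, then compound exposure for 5 h at 37 C. Beta-lactamase reporter read with LiveBLAzer B/G FRET substrate after 2 h at room temperature, fluorescence at 405 nm excitation, 460/530 nm emission.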

[4] = biological target: Thyrotropin-releasing hormone receptor (Homo sapiens) (UniProt P34981); experiment: qHTS assay to identify small molecule antagonists of the thyrotropin-releasing hormone receptor (TRHR) signaling pathway (AID 1346877; active means well fitted inhibition curve with a large enough effect in the repeat runs, not every such curve was filed as active; further: series mostly up to about 51 µM; on the % scale 0 is the no-effect control and ±100 the full control effect)
Procedure, shortened: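 Intracellular calcium fluorescence, read kinetically every second over 3 min, reports TRH-evoked signalling in HEK293 cells carrying TRHR. Test compounds were added 5 min ahead of a 1 nM TRH challenge.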

[5] = biological target: Thyrotropin-releasing hormone receptor (Homo sapiens) (UniProt P34981); experiment: qHTS assay to identify small molecule agonists of the thyrotropin-releasing hormone receptor (TRHR) signaling pathway (AID 1346891; calls by dose curve; further: series mostly up to about 58 µM; on the % scale 0 is the no-effect control and ±100 the full control effect)
Procedure, shortened: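 HEK293 cells expressing TRHR plated 18 h at 37 C/5% CO2, calcium dye-loaded 2 h at 37 C, then compound added (agonist mode); kinetic calcium fluorescence read 3 min at 1 s intervals; 15 concentrations in triplicate.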

[6] = Human pregnane X receptor (PXR) small molecule agonists, qHTS cell viability counter screen (AID 1346977); further: on the % scale 0 is the no-effect control and ±100 the full control effect; nearly all actives have a fitted effect of over 50% in size
Procedure, shortened: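 PXR-Luc HepG2 cells (2,000/well, 5% charcoal-stripped FBS) preincubated 5 hr, then exposed to compounds 24 hr at 37 C. Viability read in the same wells by CellTiter-Fluor fluorescence, reagent added at 23 hr, 1 hr incubation.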

[7] = Caspase-3/7 induction in HepG2 cells by small molecules, qHTS assay (AID 1346978); further: on the % scale 0 is the no-effect control and ±100 the full control effect; nearly all actives have a fitted effect of over 15% in size
Procedure, shortened: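 Wild-type HepG2 cells (2,000/well) were settled 5 h at 37 C, 5% CO2, then exposed to compounds in DMSO for 17 h. Caspase-3/7 activity was read by luminescence 30 min after adding Caspase-Glo 3/7 reagent at room temperature.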

[8] = Caspase-3/7 induction in CHO-K1 cells by small molecules, qHTS cell viability counter screen (AID 1346979); further: on the % scale 0 is the no-effect control and ±100 the full control effect; nearly all actives have a fitted effect of over 35% in size
Procedure, shortened: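 Wild-type CHO-K1 cells (1,500/well) treated with compound after 5 h plating; after 16 h at 37C, viability read as CellTiter-Fluor fluorescence following 1 h reagent incubation, in the same wells as the caspase read.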

[9] = Caspase-3/7 induction in CHO-K1 cells by small molecules, qHTS assay (AID 1346980); further: on the % scale 0 is the no-effect control and ±100 the full control effect; nearly all actives have a fitted effect of over 15% in size
Procedure, shortened: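 Wild-type cells were seeded at 1,500 per well and settled 5 hr at 37 C, 5% CO2, then exposed to DMSO-dissolved compounds for 17 hr. Caspase-Glo 3/7 reagent was added, and luminescence was read after 30min at room temperature.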

[10] = Caspase-3/7 induction in HepG2 cells by small molecules, qHTS cell viability counter screen (AID 1346981); further: series mostly up to about 92 µM; on the % scale 0 is the no-effect control and ±100 the full control effect; nearly all actives have a fitted effect of over 30% in size
Procedure, shortened: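 HepG2, WT, 2,000 cells/well; 5 hr pre-incubation 37 C/5% CO2; compound pin-transferred from DMSO; 16 hr exposure; CellTiter-Fluor, 1 hr; fluorescence read.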

[11] = biological target: Nuclear receptor subfamily 1 group I member 2 (Homo sapiens) (UniProt O75469); experiment: Human pregnane X receptor (PXR) small molecule agonists, qHTS assay (AID 1346982); further: on the % scale 0 is the no-effect control and ±100 the full control effect; nearly all actives have a fitted effect of over 35% in size
Procedure, shortened: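 Luciferase signal from ONE-Glo (30 min, room temperature) measured activation of hPXR-driven CYP3A4 reporter expression in PXR-Luc HepG2 cells treated with compounds for 24 hr at 37 C.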

[12] = biological target: Cytochrome P450 2D6 (Homo sapiens) (UniProt P10635); experiment: Cytochrome P450 Family 2 Subfamily D Member 6 (CYP2D6) small molecule antagonists: luciferase reporter qHTS assay (AID 1671196); further: nearly all actives have a fitted effect of over 50% in size; further: potency means the concentration at half of the fitted maximal effect; on activity change, negative = inhibition: series mostly up to about 120 µM; on the % scale 0 is the no-effect control and ±100 the full control effect
Procedure, shortened: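 Read-out is luminescence from luciferin formed by CYP2D6 turnover of a proluciferin substrate, recorded as relative luminescence units. Reactions ran 1 h at room temperature after NADPH regeneration solution was added.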

[13] = biological target: Cytochrome P450 2C19 (Homo sapiens) (UniProt P33261); experiment: Cytochrome P450 Family 2 Subfamily C Member 19 (CYP2C19) small molecule antagonists: luciferase reporter qHTS assay (AID 1671197); further: nearly all actives have a fitted effect of over 65% in size; further: potency means the concentration at half of the fitted maximal effect
Procedure, shortened: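 Inhibition of CYP2C19 was scored from loss of luminescence in a P450-Glo proluciferin substrate assay, NADPH-started and run 1 h at 37C, with ketoconazole as positive control.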

[14] = biological target: Cytochrome P450 2C9 (Homo sapiens) (UniProt P11712); experiment: Cytochrome P450 Family 2 Subfamily C Member 9 (CYP2C9) small molecule antagonists: luciferase reporter qHTS assay (AID 1671198); further: series mostly up to about 120 µM; on the % scale 0 is the no-effect control and ±100 the full control effect; nearly all actives have a fitted effect of over 50% in size
Procedure, shortened: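 CYP2C9 activity was measured with a P450-Glo proluciferin substrate. Enzyme–substrate mix was held with compound for 10 min at room temperature, then NADPH regeneration solution was added for 1 h at 37C. Luciferin product was read as luminescence.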

[15] = biological target: Cytochrome P450 1A2 (Homo sapiens) (UniProt P05177); experiment: Cytochrome P450 Family 1 Subfamily A Member 2 (CYP1A2) small molecule antagonists: luciferase reporter qHTS assay (AID 1671199)
Procedure, shortened: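 P450-Glo CYP1A2, 1536-well qHTS: enzyme/proluciferin substrate + cpd (DMSO), 10 min RT; NADPH regen, 1 h RT; detection reagent, 20 min; luminescence, RLU.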

[16] = biological target: Voltage-gated inwardly rectifying potassium channel KCNH2 (Homo sapiens) (UniProt Q12809); experiment: Human Ether-a-go-go-Related Gene (hERG) channel small molecule antagonists: fluorescence cell-based qHTS assay (AID 1671200)
Procedure, shortened: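 hERG-U2OS cells plated overnight at 37 C, loaded with FluxOR II dye 1 h at RT in dark; after 10 min, thallium stimulus added. Fluorescence (480/540 nm) read kinetically for 2 min at 1 s intervals.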

[17] = biological target: Cytochrome P450 3A4 (Homo sapiens) (UniProt P08684); experiment: Cytochrome P450 Family 3 Subfamily A Member 4 (CYP3A4) small molecule antagonists: luciferase reporter qHTS assay (AID 1671201)
Procedure, shortened: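 P450-Glo CYP3A4 luminescent assay: compounds preincubated 10 min at room temperature with enzyme and proluciferin substrate, NADPH regeneration added, 1 h room-temperature reaction, stopped with luciferin detection reagent; luminescence read after 20 min. Ketoconazole positive control.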

Sequence of Cytochrome P450 3A4 (Homo sapiens) (P08684 whole entry, looked up): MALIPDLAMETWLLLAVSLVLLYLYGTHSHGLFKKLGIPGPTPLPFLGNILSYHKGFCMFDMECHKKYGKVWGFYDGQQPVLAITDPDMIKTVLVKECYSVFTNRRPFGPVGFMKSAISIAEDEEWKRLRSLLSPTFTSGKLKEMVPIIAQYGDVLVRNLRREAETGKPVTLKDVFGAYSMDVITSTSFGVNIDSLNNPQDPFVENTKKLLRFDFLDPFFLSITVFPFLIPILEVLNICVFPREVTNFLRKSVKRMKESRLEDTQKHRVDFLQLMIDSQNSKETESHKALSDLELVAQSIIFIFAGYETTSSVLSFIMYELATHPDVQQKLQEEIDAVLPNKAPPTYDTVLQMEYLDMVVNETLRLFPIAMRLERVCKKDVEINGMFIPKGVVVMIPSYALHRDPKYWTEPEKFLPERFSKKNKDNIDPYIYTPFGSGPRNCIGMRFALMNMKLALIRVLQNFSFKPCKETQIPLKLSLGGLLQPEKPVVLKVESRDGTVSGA
Sequence of Thyrotropin-releasing hormone receptor (Homo sapiens) (P34981 whole entry, looked up): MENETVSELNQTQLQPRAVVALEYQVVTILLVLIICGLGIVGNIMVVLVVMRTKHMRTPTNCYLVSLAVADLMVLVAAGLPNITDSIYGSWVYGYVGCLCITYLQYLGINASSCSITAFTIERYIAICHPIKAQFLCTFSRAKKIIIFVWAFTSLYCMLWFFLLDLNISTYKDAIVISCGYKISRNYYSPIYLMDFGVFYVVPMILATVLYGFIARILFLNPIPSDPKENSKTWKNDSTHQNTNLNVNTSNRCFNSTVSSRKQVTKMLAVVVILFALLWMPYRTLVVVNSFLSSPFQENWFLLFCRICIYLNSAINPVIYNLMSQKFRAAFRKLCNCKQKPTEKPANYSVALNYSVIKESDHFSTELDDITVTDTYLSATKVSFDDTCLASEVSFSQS
Sequence of Cytochrome P450 2D6 (Homo sapiens) (P10635 whole entry, looked up): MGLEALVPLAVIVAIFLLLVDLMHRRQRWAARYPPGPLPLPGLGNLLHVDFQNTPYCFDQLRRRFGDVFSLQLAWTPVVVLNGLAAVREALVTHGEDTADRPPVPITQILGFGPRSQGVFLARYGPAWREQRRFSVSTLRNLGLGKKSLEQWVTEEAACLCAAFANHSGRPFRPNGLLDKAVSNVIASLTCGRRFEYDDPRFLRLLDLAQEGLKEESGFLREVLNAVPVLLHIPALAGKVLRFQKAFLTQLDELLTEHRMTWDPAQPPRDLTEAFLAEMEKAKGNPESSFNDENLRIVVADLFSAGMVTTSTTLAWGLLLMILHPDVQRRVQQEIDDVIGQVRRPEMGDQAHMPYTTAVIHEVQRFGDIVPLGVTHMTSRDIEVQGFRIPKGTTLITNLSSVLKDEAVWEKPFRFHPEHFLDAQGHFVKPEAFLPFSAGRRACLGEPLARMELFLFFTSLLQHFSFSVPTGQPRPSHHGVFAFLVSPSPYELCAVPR
Sequence of Cytochrome P450 2C9 (Homo sapiens) (P11712 whole entry, looked up): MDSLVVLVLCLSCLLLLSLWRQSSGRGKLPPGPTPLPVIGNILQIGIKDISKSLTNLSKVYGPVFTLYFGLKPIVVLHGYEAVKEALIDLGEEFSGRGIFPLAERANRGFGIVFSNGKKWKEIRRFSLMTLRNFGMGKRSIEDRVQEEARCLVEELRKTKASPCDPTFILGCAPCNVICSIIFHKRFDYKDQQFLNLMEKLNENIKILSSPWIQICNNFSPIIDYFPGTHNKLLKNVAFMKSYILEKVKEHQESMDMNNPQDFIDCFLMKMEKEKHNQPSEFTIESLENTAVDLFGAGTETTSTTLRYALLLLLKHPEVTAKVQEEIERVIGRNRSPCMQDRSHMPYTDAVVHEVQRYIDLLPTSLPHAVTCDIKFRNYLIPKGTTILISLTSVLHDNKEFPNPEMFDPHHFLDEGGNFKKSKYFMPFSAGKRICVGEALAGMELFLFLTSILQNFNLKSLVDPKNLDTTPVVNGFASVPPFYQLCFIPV
Sequence of Cytochrome P450 2C19 (Homo sapiens) (P33261 whole entry, looked up): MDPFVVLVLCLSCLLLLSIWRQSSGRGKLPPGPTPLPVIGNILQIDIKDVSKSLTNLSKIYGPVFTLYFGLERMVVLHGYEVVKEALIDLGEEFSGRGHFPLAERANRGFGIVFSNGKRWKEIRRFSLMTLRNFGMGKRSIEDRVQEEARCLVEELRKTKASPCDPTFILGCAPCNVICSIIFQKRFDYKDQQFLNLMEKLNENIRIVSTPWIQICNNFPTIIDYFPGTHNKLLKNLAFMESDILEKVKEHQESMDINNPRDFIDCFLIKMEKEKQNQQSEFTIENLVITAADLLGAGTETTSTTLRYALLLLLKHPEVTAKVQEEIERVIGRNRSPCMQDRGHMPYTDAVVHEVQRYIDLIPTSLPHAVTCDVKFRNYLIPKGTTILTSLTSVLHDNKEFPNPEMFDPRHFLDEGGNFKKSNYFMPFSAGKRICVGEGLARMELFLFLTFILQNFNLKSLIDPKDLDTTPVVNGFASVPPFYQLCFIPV
Sequence of Voltage-gated inwardly rectifying potassium channel KCNH2 (Homo sapiens) (Q12809 whole entry, looked up): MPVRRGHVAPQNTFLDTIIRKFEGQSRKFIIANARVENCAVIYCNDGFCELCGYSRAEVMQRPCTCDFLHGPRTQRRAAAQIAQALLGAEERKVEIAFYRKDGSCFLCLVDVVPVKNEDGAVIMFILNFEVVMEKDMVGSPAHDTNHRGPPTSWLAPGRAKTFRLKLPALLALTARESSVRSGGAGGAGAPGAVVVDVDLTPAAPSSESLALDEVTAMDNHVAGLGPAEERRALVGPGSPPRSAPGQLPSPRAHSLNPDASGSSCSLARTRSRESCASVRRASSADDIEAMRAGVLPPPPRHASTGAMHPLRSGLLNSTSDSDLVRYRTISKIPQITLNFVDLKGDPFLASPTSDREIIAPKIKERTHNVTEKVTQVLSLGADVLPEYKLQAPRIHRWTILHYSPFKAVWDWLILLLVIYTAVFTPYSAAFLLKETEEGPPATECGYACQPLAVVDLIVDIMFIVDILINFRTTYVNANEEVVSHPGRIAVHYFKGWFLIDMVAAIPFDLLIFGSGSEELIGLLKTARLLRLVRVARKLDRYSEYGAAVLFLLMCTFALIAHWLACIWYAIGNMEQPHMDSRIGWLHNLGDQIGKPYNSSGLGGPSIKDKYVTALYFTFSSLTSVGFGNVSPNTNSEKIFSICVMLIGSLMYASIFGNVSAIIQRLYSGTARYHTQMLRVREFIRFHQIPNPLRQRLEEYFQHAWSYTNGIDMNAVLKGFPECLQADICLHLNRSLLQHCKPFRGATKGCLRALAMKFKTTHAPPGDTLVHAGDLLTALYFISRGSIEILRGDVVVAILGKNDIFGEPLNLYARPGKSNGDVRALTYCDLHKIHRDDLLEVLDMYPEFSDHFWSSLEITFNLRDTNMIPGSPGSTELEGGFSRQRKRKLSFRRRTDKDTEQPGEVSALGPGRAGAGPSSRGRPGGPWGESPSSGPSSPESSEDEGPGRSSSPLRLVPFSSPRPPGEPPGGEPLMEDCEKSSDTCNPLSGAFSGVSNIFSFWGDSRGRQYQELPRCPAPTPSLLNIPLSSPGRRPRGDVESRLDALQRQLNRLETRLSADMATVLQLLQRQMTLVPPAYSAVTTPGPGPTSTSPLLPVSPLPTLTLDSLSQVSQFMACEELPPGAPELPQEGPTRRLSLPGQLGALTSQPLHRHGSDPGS
Sequence of Nuclear receptor subfamily 1 group I member 2 (Homo sapiens) (O75469 whole entry, looked up): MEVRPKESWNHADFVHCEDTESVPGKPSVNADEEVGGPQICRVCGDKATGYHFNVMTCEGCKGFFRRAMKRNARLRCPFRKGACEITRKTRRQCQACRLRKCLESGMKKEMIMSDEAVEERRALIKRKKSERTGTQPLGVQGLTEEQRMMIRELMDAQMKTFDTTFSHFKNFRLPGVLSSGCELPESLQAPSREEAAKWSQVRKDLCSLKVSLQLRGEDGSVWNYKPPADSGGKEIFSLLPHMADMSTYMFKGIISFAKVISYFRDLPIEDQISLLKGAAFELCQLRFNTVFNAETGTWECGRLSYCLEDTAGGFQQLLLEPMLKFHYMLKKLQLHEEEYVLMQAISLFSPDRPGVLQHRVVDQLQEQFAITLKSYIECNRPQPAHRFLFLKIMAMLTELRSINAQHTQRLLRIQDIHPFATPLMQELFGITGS
Sequence of Cytochrome P450 1A2 (Homo sapiens) (P05177 whole entry, looked up): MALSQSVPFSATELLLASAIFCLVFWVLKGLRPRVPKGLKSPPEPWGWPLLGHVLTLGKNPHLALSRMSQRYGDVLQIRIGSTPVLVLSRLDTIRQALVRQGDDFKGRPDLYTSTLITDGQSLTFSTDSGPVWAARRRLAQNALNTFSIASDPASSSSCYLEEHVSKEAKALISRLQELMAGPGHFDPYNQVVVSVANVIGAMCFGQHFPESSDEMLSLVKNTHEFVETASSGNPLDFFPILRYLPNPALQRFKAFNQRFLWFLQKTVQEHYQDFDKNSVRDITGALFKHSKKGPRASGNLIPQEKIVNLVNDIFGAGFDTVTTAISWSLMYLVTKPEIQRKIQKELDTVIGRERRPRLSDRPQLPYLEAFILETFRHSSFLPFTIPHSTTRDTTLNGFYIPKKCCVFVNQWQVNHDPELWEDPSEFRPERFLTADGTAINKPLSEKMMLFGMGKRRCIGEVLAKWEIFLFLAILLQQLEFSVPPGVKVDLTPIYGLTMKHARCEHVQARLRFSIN

O=C1c2ccccc2C(=O)c2cc(Cl)ccc21
active: Potency [15] 0.138 µM
inactive: viability change, negative = cytotoxic [1] -4.61% [at 6.97 µM] | activity change, negative = cytotoxicity [2] 7.07% [at 6.97 µM] | activation [3] 1.62% [at 6.97 µM] | activity, negative = inhibition [4] -0.75% [at 4.65 µM] | activation [5] 0.0495% [at 5.23 µM] | activity change, negative = cytotoxicity [6] -0.0384% [at 8.39 µM] | caspase activation [7] -1.72% [at 8.39 µM] | activity change, negative = cytotoxicity [8] 9.78% [at 8.39 µM] | caspase-3/7 activation [9] -0.328% [at 8.39 µM] | activity change, negative = cytotoxicity [10] 3.18% [at 8.39 µM] | activation [11] 8.25% [at 8.39 µM] | activity change, negative = inhibition [12] -1.33% [at 10.5 µM] | activity change, negative = inhibition [13] -15.8% [at 10.5 µM] | activity change, negative = inhibition [14] -13.1% [at 10.5 µM] | activity change, negative = inhibition [16] -0.029% [at 6.97 µM] | activity change, negative = inhibition [17] 5.17% [at 10.5 µM]

Cc1ccccc1C(N)=O
active: Potency [12] 56.3 µM
inactive: outcome [1] | outcome [2] | outcome [3] | outcome [4] | outcome [5] | outcome [6] | outcome [7] | Potency [8] | outcome [9] | outcome [10] | Potency [11] | Potency [14] | Potency [16] | Potency [17]

Cc1cc(C)c(C(=O)O)c(C)c1
inactive: outcome [1] | outcome [2] | outcome [3] | outcome [4] | outcome [5] | outcome [6] | outcome [7] | Potency [8] | outcome [9] | outcome [10] | Potency [11] | Potency [12] | Potency [13] | Potency [14] | Potency [16]

OC1(c2ccc(Cl)cc2)CCNCC1
inactive: outcome [1] | outcome [2] | outcome [3] | outcome [4] | outcome [5] | outcome [6] | outcome [7] | Potency [8] | outcome [9] | outcome [10] | Potency [11] | Potency [16] | Potency [17]
active: Potency [12] 5.49 µM | Potency [13] 3.09 µM
